Source: PubChem BioAssay
A selection: hits, their analogues and other compounds. The true share with any hit is near 2.8%.
NFkB SMM – binds human NF-kappa-B p105 on microarray. Small molecule microarray, anti-His fluorescence binding. calls only. hit rate 1.3% among 17,000;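 active = spot fluorescence over background significantly raised, with a chance value under 7% in all four replicate spots of the compound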;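 also: probe protein is his-tagged human p50 processed subunit at 1 µg/ml; raw spot fluorescence signals with no normalization applied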
STAT3 SMM – binds human STAT3 on microarray | P40763 | Small molecule microarray, His-STAT3 binding, anti-His fluorescence | calls only | hit rate 0.2% among 17,000 | AID 624138;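 active = compounds whose four printed spots each show fluorescence over background unusually high for their array block, chance value under 7%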
Myc binder – binders of human c-Myc; P01106; small molecule microarray, His-c-Myc binding, anti-His fluorescence; calls only; hit rate 1.5% among 17,000;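 active = spot fluorescence over background with P-value below 7% in all four replicate spots, showing protein binding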;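 also: score is binary with 100 for all four spots passing and 0 otherwise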
Target sequence (P01106 whole entry, looked up): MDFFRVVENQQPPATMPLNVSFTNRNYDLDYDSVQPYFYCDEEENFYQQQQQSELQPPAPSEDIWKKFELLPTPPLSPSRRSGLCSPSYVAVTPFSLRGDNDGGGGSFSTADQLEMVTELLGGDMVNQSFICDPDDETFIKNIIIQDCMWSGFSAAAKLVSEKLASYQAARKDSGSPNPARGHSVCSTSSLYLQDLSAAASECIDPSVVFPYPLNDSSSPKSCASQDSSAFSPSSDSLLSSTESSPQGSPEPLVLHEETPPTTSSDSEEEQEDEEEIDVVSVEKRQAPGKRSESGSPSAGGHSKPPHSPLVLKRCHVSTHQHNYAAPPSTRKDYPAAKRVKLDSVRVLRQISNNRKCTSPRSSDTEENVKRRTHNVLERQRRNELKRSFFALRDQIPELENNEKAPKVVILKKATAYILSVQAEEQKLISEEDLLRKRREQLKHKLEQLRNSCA
mut p53 SMM – binders of human mutant p53; small molecule microarray binding, anti-GST fluorescence; calls only; hit rate 0.4% among 17,000;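 active = compounds whose four printed spots each glow above background more than chance allows, each with a p-value under 7%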
mut p53 react – restores mutant p53 pathway signaling in SW480 cells; activation, % at 9.98 µM; SW480 PUMA-promoter luciferase, p53 mutant reactivation; AID 624151; hit rate 1.5% among 28,000; in the data active = activation above about 52%
Active calls of the source: *; i = inactive; . = no result given; + = active, no number.

SMILES | NFkB SMM | STAT3 SMM | Myc binder | mut p53 SMM | mut p53 react
O=C(COc1ccc(Br)cc1)Nc1cccc(NC(=O)c2ccc(Cl)cc2Cl)c1 | i | i | i | i | 19
Cc1ccc(NC(=O)COc2ccc3ccccc3c2Br)c([N+](=O)[O-])c1 | . | . | . | . | 64*
CCOc1ccccc1Nc1nc(N)nc(CSc2nccc(C)n2)n1 | . | . | . | . | 16
O=C(c1ccco1)n1nc(-c2ccc(Cl)cc2)nc1NCc1ccco1 | . | . | . | . | 44
Cc1ccc(-c2ccn(-c3ccc(C)c(Cl)c3)c(=S)n2)cc1 | . | . | . | . | 17
COc1ccc(NC(=O)C(Cc2ccccc2)N2C(=O)c3ccccc3C2=O)cc1 (configuration not stated) | . | . | . | . | 3
CCOC(=O)C1CCCCN1Cc1cc(OC)ccc1OC (configuration not stated) | + | i | + | i | -15
O=C(CSc1nnc(-c2ccc(Cl)cc2)o1)Nc1ccc(I)cc1 | . | . | . | . | 24
Cc1noc(C)c1S(=O)(=O)Nc1ccc2c(c1)CC(=O)N([C@H](C)CO)C[C@@H](C)[C@@H](CN(C)Cc1ccc(-c3ccccc3)cc1)O2 | i | + | + | i | -30
CC1CCc2c(sc3ncnc(SCC(=O)Nc4cccc(Cl)c4Cl)c23)C1 (configuration not stated) | . | . | . | . | 1
C[C@@H]1CCCCO[C@H](CN(C)CC2CCCCC2)[C@H](C)CN([C@@H](C)CO)C(=O)c2cc(NC(=O)NC3CCCCC3)ccc2O1 | + | i | i | i | .
O=C1c2ccccc2C2CC(c3cc(Cl)ccc3Cl)=NN12 (configuration not stated) | . | . | . | . | 79*
COc1ccccc1NC(=O)c1c(NC(=O)COc2ccccc2)sc(C)c1C | . | . | . | . | -11
Nc1nnc(SCC(=O)c2ccc3ccccc3c2)s1 | . | . | . | . | 95*
Cc1ccc(-c2cc3ccccn3c2C(=O)CSc2nnc(C)s2)cc1 | i | i | + | i | -3
CCN(CC(=O)Nc1ccc(I)cc1)S(=O)(=O)c1ccc(C)cc1 | . | . | . | . | 5
COc1ccc(NC(=O)CC2Nc3cccc4cccc(c34)NC2=O)cc1 (configuration not stated) | . | . | . | . | -21
COc1ccccc1OCC(=O)Nc1cccc(-c2nnc(-c3ccccc3)o2)c1 | i | i | i | i | 95*
COc1cc(S(=O)(=O)n2nnc3ccccc32)c(OC)cc1Cl | i | i | + | i | 6
O=C(Nc1ccc(Cl)cc1)Nc1ccccc1C(=O)NCc1ccco1 | . | . | . | . | 80*
Cc1ccc(C(=O)CC(C(=O)c2ccc(C(F)(F)F)cc2)c2cccs2)cc1 (configuration not stated) | . | . | . | . | 3
COc1ccc2ccccc2c1C=C1C(=O)OC2(CCCC2)OC1=O | . | . | . | . | 10
COc1ccc(-c2nc3ccccc3s2)cc1NC(=O)COc1ccc(Cl)cc1Cl | . | . | . | . | 74*
COC(=O)c1csc(S(=O)(=O)N=S(C)(=O)c2cccs2)c1OC (configuration not stated) | . | . | . | . | -7
COC(=O)c1ccc(COc2ccc3c(c2)oc(=O)c2cc(OC)ccc23)o1 | . | . | . | . | 5
SMILES | NFkB SMM | STAT3 SMM | Myc binder | mut p53 SMM | mut p53 react
O=C(CSc1nnc(-c2ccc(Cl)cc2)n1-c1ccc(F)cc1)Nc1ccccc1F | . | . | . | . | 6
C[C@H]1CCCCO[C@@H](CN(C)C)[C@@H](C)CN([C@@H](C)CO)C(=O)c2cc(NC(=O)c3ccncc3)ccc2O1 | i | i | i | i | -6
COC(=O)C(CC#Cc1ccc2c(c1)[C@]1(C(=O)N2)[C@H](C(=O)N2CCN(c3ncccn3)CC2)[C@H]2C(=O)O[C@H](c3ccccc3)[C@H](c3ccccc3)N2[C@@H]1c1ccc(OCCO)cc1)C(=O)OC | + | i | i | i | .
COc1cc(OC)cc(-c2nnc(SCC(=O)Nc3sc4c(c3C#N)CCCC4)o2)c1 | . | . | . | . | 6
CCc1cccc(OCC(=O)Nc2ccc(OC)cc2[N+](=O)[O-])c1 | . | . | . | . | 91*
CC(C)n1cnc2c(NCc3ccccc3)nc(NCCCO)nc21 | i | i | i | i | -7
C[C@H](CO)N1C[C@H](C)[C@H](CN(C)S(=O)(=O)c2ccccc2)Oc2ncc(C#Cc3ccccc3)cc2C1=O | i | i | i | i | -6
c1ccc(OCc2nc3ccccc3n2Cc2ccccn2)cc1 | i | i | i | i | 59*
c1ccc2c(c1)[nH]c1nc(SCCN3CCCCC3)nnc12 | i | i | + | i | 9
Cc1cccc(NC(=O)c2cc(NC(=O)CCC(=O)O)ccc2N2CCOCC2)c1 | i | i | i | i | -12
O=C(Nc1sc2c(c1C(=O)NCc1ccco1)CCC2)c1sc2ccccc2c1Cl | i | i | + | i | 42
COc1ccc(-n2c(SCCCN3C(=O)c4cccc5cccc(c45)C3=O)nnc2-c2ccncc2)cc1 | . | . | . | . | -3
Cc1ccc(C)c(NC(=O)CSc2nnnn2-c2ccc(C(=O)O)cc2)c1 | i | i | i | i | -4
Cc1nn2c(-c3cccc(NC(=O)CSc4nc5ccccc5o4)c3)nnc2c2ccccc12 | . | . | . | . | 74*
O=C(CSc1nnc(-c2ccccc2)n1-c1ccccc1)Nc1ccc(C(F)(F)F)cc1 | . | . | . | . | 19
Cc1cccc(C#Cc2ccccc2)n1 | i | i | i | i | 85*
NC(=O)NCC#Cc1ccc2c(c1)[C@]1(C(=O)N2)[C@H](C(=O)N2CCCCCCC2)[C@H]2C(=O)O[C@H](c3ccccc3)[C@H](c3ccccc3)N2[C@@H]1c1ccccc1OCCO | i | i | + | + | .
CC(C)c1ccc(NC(=O)CN(C)S(=O)(=O)c2ccc(F)cc2)cc1 | . | . | . | . | 15
C[C@@H]1CN([C@H](C)CO)C(=O)c2cccc(NC(=O)Nc3ccc(C(F)(F)F)cc3)c2O[C@H]1CN(C)CC1CC1 | i | + | i | i | -13
Nc1ccc(-c2cc(=O)c3cc(O)ccc3o2)cc1 | i | i | i | i | 26
CCc1ccc(C(Nc2cc(C)ccn2)c2ccc3ccc(C)nc3c2O)cc1 (configuration not stated) | . | . | . | . | -18
Cc1ccc(Cl)cc1N(CC(=O)Nc1ccc(C(F)(F)F)cc1)S(C)(=O)=O | . | . | . | . | -11
C[C@H](CO)N1C[C@H](C)[C@@H](CN(C)Cc2ccc(C(F)(F)F)cc2)Oc2ccc(NC(=O)Cc3cn(C)c4ccccc34)cc2CC1=O | + | i | + | i | .
COc1ccc(S(=O)(=O)N(C)CC(=O)O)cc1C | . | . | . | . | 12
C[C@H](CO)N1C[C@H](C)[C@H](CN(C)Cc2ccccc2)OCCCC[C@H](C)Oc2ccc(NC(=O)CCCN(C)C)cc2C1=O | + | i | i | i | 9
